Measured values reported in PubChem BioAssay AID686978 (National Center for Advancing Translational Sciences (NCATS), 2013).
The campaign covered roughly 420,000 compounds. About 64,000 (15%) were called active. About 27% were inconclusive and are not listed. Calls follow the shape of the dose curve; as a rule, active = well fitted inhibition curve with a large enough effect; inconclusive = small, poorly fitted or top-dose-only effect; inactive = flat fitted curve, though single readings scatter. Not all results are given here. A call without a number means that no potency is given here.

Experiment: qHTS for Inhibitors of human tyrosyl-DNA phosphodiesterase 1 (TDP1): qHTS in cells in absence of CPT; also: nearly all actives have a fitted effect of over 55% in size
Conditions: DT40 Tdp1-/- hTDP1 cells, no CPT, ATP luminescence, 48 h; activity change, negative = growth inhibition: at 46.2 µM (top of the series)
How it was run: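 A cellular qHTS used chicken DT40 cells lacking endogenous Tdp1 but carrying stably transfected human TDP1. Compounds were applied without camptothecin, and cell growth kinetics were judged by ATP-dependent luminescence after ≥48 hr.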
Potency is read from the fitted curve at half-maximal effect.

Row | Structure (SMILES) | Potency
1 | Cc1ccc(CNC(=O)CC2Sc3ccccc3NC2=O)cc1 (stereo not given) | inactive
2 | COc1ccc(CNC(=O)COC(=O)CCS(=O)(=O)c2ccc(C)cc2)cc1OC | inactive
3 | O=C1CCC(=O)N1CCC(=O)N(C(=O)NC1CCCCC1)C1CCCCC1 | inactive
4 | Cn1c(SCC(=O)N/N=C/c2ccc(O)c(O)c2)nc2ccccc21 | 18.4 µM (active)
5 | O=C(O)c1ccc(-n2cccc2)cc1O | inactive
6 | Cc1noc(C)c1CCC(=O)N1CCCC(CO)(Cc2ccccc2)C1 (stereo not given) | inactive
7 | COc1ccc(CNC(=O)CSc2nc3ccccc3nc2Cc2ccccc2)cc1 | inactive
8 | CN(C)c1ccc(C=NCCc2ccc(S(N)(=O)=O)cc2)cc1 | inactive
9 | CCOC(=O)Cn1c(O)c(N=NC(=O)CNC(=O)Cc2ccccc2)c2ccccc21 | inactive
10 | O=C(COC(=O)c1cccs1)Nc1ccccc1Cl | inactive
11 | COc1cccc(NC(=O)CN2CCN(CC(=O)Nc3ccccc3Cl)CC2)c1 | inactive
12 | CN1CCN(c2cc(=O)n(-c3ccc(Cl)cc3)c(=O)[nH]2)CC1 | inactive
13 | Cc1ccc(CN(C(=O)c2ccccc2[N+](=O)[O-])c2ccccn2)cc1 | 11.6 µM (active)
14 | COCCCNC(=O)C1CC(=O)N(c2ccc(C)cc2)C1 (stereo not given) | inactive
15 | O=C(O)Cc1ccc(-c2ccccc2)cc1 | inactive
16 | O=C1CCC/C=C/C[C@@H](CC(=O)N(CCO)Cc2ccccc2)C(=O)NC[C@H](c2ccccc2)O1 | inactive
17 | CCn1c(=S)[nH]c2cc(S(=O)(=O)N3CCOCC3)ccc21 | inactive
18 | Cc1ccc(S(=O)(=O)N(C)C)cc1NC(=O)C(C)OC(=O)c1ccc2ccccc2n1 (stereo not given) | inactive
19 | CC(=O)c1ccc(NS(=O)(=O)c2ccc(-c3cc(C)no3)s2)cc1 | inactive
20 | Fc1ccc2[nH]c3c(N4CCSCC4)ncnc3c2c1 | 9.2 µM (active)
21 | O=C(Cn1ncc2c3ccccc3n(Cc3ccccc3)c2c1=O)NCc1ccccn1 | inactive
22 | O=C(NCc1ccccc1Cl)C(=O)NCC1CCCN1S(=O)(=O)c1cccs1 (stereo not given) | inactive
23 | CC(=NCc1ccco1)C1=C(O)c2ccccc2C1=O | inactive
24 | CC(=O)N1CCc2c(sc(NC(=O)CCS(=O)(=O)c3ccccc3)c2C#N)C1 | 14.6 µM (active)
25 | [2H]C(CCOS(N)(=O)=O)c1ccccc1 (stereo not given) | inactive
26 | CN1C(=O)/C(=C/c2ccc(C(=O)NC3CCCC3)cc2)Oc2ccccc21 | 10.3 µM (active)
27 | COCCn1c(=O)c(-c2cc(F)cc(F)c2)nc2cnc(N3CCNCC3)nc21 | 23.1 µM (active)
28 | O=P(c1cccs1)(c1cccs1)c1cccs1 | inactive
29 | Oc1cc(O)c2c(c1)OC(c1ccc(O)c(O)c1)C(O)C2 (stereo not given) | inactive
30 | CCOc1ccc(C(=O)N2CCN(CCc3ccccn3)CC2)cc1 | inactive
